According to the supplement of paper PMC6555819:

Assays:
Assay in all cases: PBM binding z-score (relative to random genomic background probes); higher = stronger binding; sequences stand for … in GC…GCGATTGACAGCGTAGAATGAAGG
[1] = tested on: FXR:RXRa (NR concentration 270 nM, RXRa partner concentration 90 nM)
In short: (§1)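 Antibodies against each partner of ligand-free nuclear receptor dimers (one per run) detected binding on custom Agilent 4×180K protein-binding microarrays after 1 h incubation. The double-stranded probes had 34-nt variable regions carrying direct-repeat seeds, single-nucleotide variants, half-site ablations and random human genomic background sequences. Binding z-scores, from regression-normalized fluorescence, use the random background probes as reference.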

[2] = tested on: LXRa:RXRa (NR concentration 270 nM, RXRa partner concentration 90 nM)
In short: as §1

[3] = tested on: LXRa homodimer (NR concentration 270 nM)
In short: as §1

[4] = tested on: LXRb:RXRa (NR concentration 270 nM, RXRa partner concentration 90 nM)
In short: as §1

[5] = tested on: LXRb homodimer (NR concentration 270 nM)
In short: as §1

[6] = tested on: PPARa:RXRa (NR concentration 270 nM, RXRa partner concentration 90 nM)
In short: as §1

[7] = tested on: PPARg:RXRa (NR concentration 180 nM, RXRa partner concentration 90 nM)
In short: as §1

[8] = tested on: PPARg:RXRa 270nM:90nM, anti-RXR (NR concentration 270 nM, RXRa partner concentration 90 nM)
In short: as §1

[9] = tested on: PPARg:RXRa 30nM:10nM, anti-RXR (NR concentration 30 nM, RXRa partner concentration 10 nM)
In short: as §1

[10] = tested on: PPARg:RXRa 90nM:30nM, anti-RXR (NR concentration 90 nM, RXRa partner concentration 30 nM)
In short: as §1

[11] = tested on: PPARg:RXRa DBDmut IVT, anti-RXR (DBD mutation: RXRa K156A/R161A, NR concentration 270 nM, RXRa partner concentration 90 nM)
In short: as §1

[12] = tested on: PPARg:RXRa IVT, anti-PPARg (NR concentration 270 nM, RXRa partner concentration 90 nM)
In short: as §1

[13] = tested on: PPARg DBDmut:RXRa IVT, anti-PPARg (DBD mutation: PPARg1 K132A/R137A, NR concentration 270 nM, RXRa partner concentration 90 nM)
In short: as §1

[14] = tested on: PPARg DBDmut IVT, anti-PPARg (DBD mutation: PPARg1 K132A/R137A, NR concentration 270 nM)
In short: as §1

[15] = tested on: PPARg homodimer (NR concentration 180 nM)
In short: as §1

[16] = tested on: PXR:RXRa (NR concentration 270 nM, RXRa partner concentration 90 nM)
In short: as §1

[17] = tested on: PXR homodimer (NR concentration 270 nM)
In short: as §1

[18] = tested on: RARa:RXR (NR concentration 270 nM, RXRa partner concentration 90 nM)
In short: as §1

[19] = tested on: RARa homodimer (NR concentration 270 nM)
In short: as §1

[20] = tested on: RARb:RXRa (NR concentration 270 nM, RXRa partner concentration 90 nM)
In short: as §1

Sequence	PBM binding z-score [1]	PBM binding z-score [2]	PBM binding z-score [3]	PBM binding z-score [4]	PBM binding z-score [5]	PBM binding z-score [6]	PBM binding z-score [7]	PBM binding z-score [8]	PBM binding z-score [9]	PBM binding z-score [10]	PBM binding z-score [11]	PBM binding z-score [12]	PBM binding z-score [13]	PBM binding z-score [14]	PBM binding z-score [15]	PBM binding z-score [16]	PBM binding z-score [17]	PBM binding z-score [18]	PBM binding z-score [19]	PBM binding z-score [20]
TCAGACAGGTGAAGCTAACTCAGGTACGCAGTCG	0.462	0.31	-0.268	0.231	-0.92	0.744	0.519	1.5	3.44	2.75	2.31	0.713	0.0407	-0.303	0.616	0.0875	0.111	0.285	0.225	0.749
ATATGTAGGTTAAGGGTTATTCAGGTTGGTTCGC	2.31	3.16	1.3	2.8	1.11	5.82	10.4	8.81	8.91	9.75	7.57	7.51	3.47	3.04	2.78	2.84	1.6	2.88	2.39	1.88
CGAACTAGGTCATCCAGGACAGCGAATACATTGA	4.51	2.55	0.58	2.07	-0.199	4.82	7.57	6.41	4.29	5.78	8.26	8.15	1.97	1.48	1.78	1.78	1.09	2.33	-0.0811	3.81
CCAGACAGGAGAGAAGGTAACTCAGCCTCGATTA	-0.282	-0.227	-0.0445	0.0989	0.0914	-0.133	0.348	-0.148	0.0221	-0.398	-0.43	-0.372	-0.415	-0.373	0.786	-0.0804	0.0829	-0.197	0.0212	-0.091
TGAATGGGGTTAAAGATCAGGGAACGTGGCGTCG	5.11	3.48	0.361	4.01	3.3	5.61	6.88	7.24	5.21	7.51	2.89	3.96	1.84	2.48	2.38	3.45	1.64	5	1.66	2.43
CTCGAAAGGTCGTGCTCAGGTGACTATACCAAAC	5.25	3.88	0.561	3.69	0.323	4.97	2.84	3.95	1.46	2.76	1.01	2.13	-0.324	0.674	1.85	3.67	0.399	4.75	0.319	4
CCTACTGGGCCAAAGGTCATTGTTTCCAATGCTC	4.79	5.08	4.83	4.72	1.37	6.74	11.7	10.6	10.6	11.3	5.12	6.92	2.88	1.37	5.48	5.37	1.86	6.23	1.11	4.16
CCTGCTAGGTCAATGGTCGGCTAAAGCAGCTCGC	2.91	2.29	0.0582	1.14	-0.355	2.95	3.48	4.34	1.27	3.38	4.15	4	-0.289	-0.553	1.3	0.918	-0.868	1.47	0.0604	3.73
GCATGTAGGTAATACAAGGTGAAAGTCCGATTGT	0.127	1.13	0.162	0.172	-0.45	1.62	1.34	1.52	0.458	0.981	4.42	4.28	0.0664	0.517	0.562	0.369	0.257	1.52	0.17	0.218
TCAGCTAGGTCAACGATGGTCAGCTAATCTGCTA	3.13	2.34	-0.215	1.41	-0.491	3.2	2.64	2.95	2.5	2.66	4.15	4.22	-0.361	-0.524	1.38	1.42	-0.591	1.96	-0.477	4.05
CCTACTTGGCCAAGGTCATTGATCAGTCAAAGCA	3.65	4.26	1.93	3.87	1.21	4	1.27	2.15	0.389	1.41	1.37	2.08	-0.0462	-0.266	2.44	3.9	1.45	3.57	1.49	3.49
ATCTCTAGGTAAGACTCAATTCAGTGAAGAACGC	0.446	0.482	0.559	0.00858	0.847	0.0535	0.199	0.208	0.402	0.378	1.93	0.919	0.318	1.1	0.738	-0.0296	0.798	0.462	1.25	0.115
TAGCCTAGGTAATGCGGGCCAGTATAGTGTCGGC	-1.49	-1.07	-0.66	-1.17	-1.38	-0.346	0.000474	-0.669	-0.676	-0.655	0.0726	0.795	-0.707	-0.721	-1.01	-0.858	-1.13	-0.925	-1.12	-0.447
ACAGACGGGTGATGAAGGTAACTCAGGCTATCAT	-0.328	-0.456	-0.165	-0.422	-0.384	-0.198	0.613	-0.161	0.108	-0.458	-0.229	0.424	0.246	-0.242	-0.329	-0.323	-0.116	-0.078	-0.0586	-0.204
CGAACTAGGTCAAGAACAGTGAATCTCCGCACGC	2.92	1.9	0.155	1.35	0.0467	4.39	6.53	6.17	2.93	5.49	8.01	8.06	0.866	0.438	1.15	0.968	-0.254	1.69	0.13	3.69
TCATTTAGGTAATACAGGTGAAAGTCGGCATCTA	1.6	1.41	0.774	1.47	1.18	2.02	0.962	2.92	4.52	3.72	3.53	3.29	1.53	1.6	1.72	1.06	0.701	1.43	2.03	1.07
CGTCCATGGTCAATGCTAGGTCAGTGAAAGCATT	0.15	0.428	0.451	0.222	-0.306	0.49	-0.131	-0.408	-0.327	-0.269	0.278	0.623	-0.309	-0.685	0.231	0.368	-0.367	0.816	-0.251	2.17
CAAACTAGGTCACAGAGGTCCAAGTCCGTGCGTA	4.06	3.27	0.422	2.32	0.233	5.18	8.72	7.58	5.04	7.32	8.78	9.18	3.75	2.44	2.41	3.43	0.225	3.05	0.32	4.22
CCAGTCAGGTGAAAGGTAACTCAGTCTGGTACGC	0.669	0.466	-0.287	0.541	-0.583	3.61	6.45	6.44	5.15	7.56	3.47	3.78	-0.52	-0.877	1.17	0.577	-0.2	1.58	0.202	1.55
